HCV inh – qHTS Assay for Inhibitors of Hepatitis C Virus (HCV) | Huh7.5.1 HCVcc-Cre infection, luciferase reporter, 44 h | Potency, µM (top dose mostly 41.8 µM), for inactives: at the highest dose activity change, negative = inhibition, most hits filed as inhibitors | 340,000 tested, 3.4% active | AID 651820, 2012; active = well fitted inhibition curve with a large enough effect; inconclusive = small, poorly fitted or top-dose-only effect, or another doubt; inactive = no such curve, though single readings can be large or run the other way; note: potency is the fitted concentration of half-maximal effect; % is set by controls: 0 for no effect and ±100 for the full control effect
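Luciferase read-out (15 sec integration) after a 15 min room-temperature substrate step quantifies HCVcc-Cre infection. Cells, 1,000 per well, had compound added 4 h post-plating, then virus at ~0.5 moi, and were cultured 44 h.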
MARV entry inh – qHTS for inhibitors of binding or entry into cells for Marburg Virus; Marburg virus pseudotyped entry inhibition, cell reporter; Potency, µM (doses to about 37.8 µM), without a hit: at the top dose activity change, negative = inhibition, hits mostly inhibitors; 300,000 tested, 1.8% active; AID 540276, 2011; calls by dose curve; tested in HEK293 cells; note: potency is the fitted concentration of half-maximal effect; % is set by controls: 0 for no effect and ±100 for the full control effect
FMDV inh – High Throughput Screening for Foot and Mouth Disease Virus Antivirals | Potency, µM (top dose mostly 57.9 µM), for the others: at the highest dose activity change, negative = inhibition, hits mostly inhibitors | 410,000 tested, 1.2% active | AID 1159524, 2015 | FMDV antiviral cell-based qHTS; calls by dose curve; tested in HEK293T cells; note: read-out not given here; potency is the fitted concentration of half-maximal effect; % is set by controls: 0 for no effect and ±100 for the full control effect; nearly all actives have a fitted effect of over 45% in size
LASV entry inh – qHTS for Inhibitors of binding or entry into cells for Lassa Virus; Lassa virus pseudotype entry inhibition, cell reporter; Potency, µM (top dose mostly 37.9 µM), for the others: top-dose activity change, negative = inhibition, usual class: inhibitors; 300,000 tested, 1.2% active; calls by dose curve; tested in HEK293 cells; note: potency is the fitted concentration of half-maximal effect; % is set by controls: 0 for no effect and ±100 for the full control effect; nearly all actives have a fitted effect of over 50% in size
SARS PLpro yeast – qHTS of Yeast-based Assay for SARS-CoV PLP. 330,000 tested, 0.19% active. AID 485353, 2010. Potency, µM (series often up to 32.9 µM), without a hit: at the highest dose activity, positive = growth rescue, hits mostly activators. S. cerevisiae expressing SARS-CoV PLpro, growth rescue; calls by dose curve; note: potency is the fitted concentration of half-maximal effect; 0% is about no effect; nearly all actives have a fitted effect of over 55% in size
HCMV antiviral – qHTS Assay for inhibitors of the human cytomegalovirus (HCMV). activity change, negative = inhibition, % at 57.5 µM. HFF cells, HCMV-luciferase reporter, 72 h; stronger effect = lower value. 410,000 tested, 4.5% active; in the data active = activity change below about -60%; inconclusive = no clear call, values can overlap the other calls; inactive = above about -39%; note: % is set by controls: 0 for no effect and ±100 for the full control effect
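Screen run at 2 compound doses on HFFs infected with reporter HCMV, MOI 1 PFU/cell. Luciferase activity from cell lysates at 72 h post infection gave inhibition relative to buffer-only and Salinomycin wells.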
An asterisk follows results filed as active; ? = inconclusive; nt = no result shown; [ ] = another dose, or the depositor's remark. This is a sample that favours compounds with a hit; in the whole collection about 8% have one here.

SMILES | HCV inh | MARV entry inh | FMDV inh | LASV entry inh | SARS PLpro yeast | HCMV antiviral
Cc1ccc(Nc2c(-c3ccccn3)nc3ccc(Br)cn23)cc1 | nt | 0.1%[46.1 µM] | -20.8% | 18.2%[46.1 µM] | nt | 4.1
Cc1nn2c(NCC(C)C)c3c(nc2c1-c1ccccc1)CCC3 | 6.31µM* | ? | -8.9% | -18.0% | 5.3% | nt
Cc1cc(C)c(OCCCCN(C)Cc2ccccc2)c(C)c1 | -26.3% | nt | -24.2% | nt | -1.9% | -60.7*
CC(C)CN1CCN(Cc2cnc(-c3ccc(Cl)cc3)nc2)CC1CCO (centres undefined) | ? | nt | 11.1% | nt | -0.2% | 40.1
CCOc1nc(NCCc2ccc(OC)c(OC)c2)nc(N2CCN(c3ccc(OC)cc3)CC2)n1 | 1.8% | 8.4% | -11.3% | ? | 0.4% | 68.9
CC(=O)OC[C@H]1O[C@H](C#CC(C)(C)C)C=C[C@H]1OC(C)=O | nt | 16.1%[14.2 µM] | nt | nt | nt | nt
S=C(NCCCN1CCOCC1)N1CCN(c2nc(-c3ccccc3)cs2)CC1 | ? | ? | ? | ? | -0.3% | ?
c1ccc2c(C3=NNC(=NC4CC4)SC3)c[nH]c2c1 | 10.7% | ? | -61.0% | 11.2µM* | -10.5% | -3.5
O=C(Nc1nc2ccccc2s1)c1ccc(OCC2CCCO2)cc1 (centres undefined) | 7.94µM* | ? | -72.9% | 10µM* | -12.1% | -88.2*
CCSc1nc(N2CCOCC2)c2c(c1C#N)CCCC2 | -20.5% | -23.6%[46.1 µM] | ? | 0.4% | -6.0% | -40.0
CCOc1ccc(NC(=O)CSc2n[nH]c(N)n2)c([N+](=O)[O-])c1 | -2.0% | 10.1% | -10.5% | 2.6% | -6.5% | -5.8
COc1ccc(C)cc1NC(=S)NC(C)c1ccc(OC)c(OC)c1 (centres undefined) | 11.2µM* | nt | 24.3% | nt | -0.8% | ?
Cc1cccc(C)c1-n1nnnc1C(C1CC1)N1C(=O)C(=O)c2ccccc21 (centres undefined) | nt | nt | nt | nt | nt | -3.6
Cc1ccc(Nc2nnc(-c3ccc(N4CCOCC4)c([N+](=O)[O-])c3)c3ccccc23)cc1 | 25.1µM* | ? | -15.6% | ? | 7.3% | -88.6*
COc1ccc(C(=O)c2cnc3ccc(C)cc3c2S(=O)(=O)c2ccccc2)cc1 | nt | ? | 12.6% | nt | nt | -98.2*
CC(C)(C)OC(=O)N1CCC(c2c(C(=O)N3CCN(c4ccccn4)CC3)cnn2-c2ccccc2Cl)CC1 | nt | nt | -20.8% | ? | nt | ?
Cc1nc2c(C(=O)NCc3ccco3)cnn2c(C)c1Cc1ccc(F)cc1Cl | 12.6µM* | ? | ? | -11.2% | -3.3% | -1.2
Cc1ccc2nc(N3CCN(C(=O)C4CC4)CC3)sc2c1 | nt | nt | 30.1% | 6.5%[46.1 µM] | nt | 33.4
Cc1ccc(NC(=O)CN(C)C(=O)c2sc3cc(Cl)ccc3c2Cl)cc1 | -3.9%[8.37 µM] | 13.1% | -12.9% | -1.4% | -0.9% | -17.7
COc1ccc(NC(=O)C2(C)Cc3c(-c4ccc(NC(C)=O)cc4)ccnc3O2)cc1OC (centres undefined) | nt | nt | -12.3% | nt | nt | 8.4
Cc1ccc(OCC(=O)N(C)CC(=O)Nc2ccccc2Cl)c([N+](=O)[O-])n1 | -2.4% | ? | -10.8% | ? | -2.2% | -83.7*
Fc1c(F)c(F)c(/C=N/NC(=S)Nc2cccnc2)c(F)c1F | ? | ? | ? | ? | 0.0% | -81.4*
Cc1ccc(-c2cc(C(F)(F)F)nc(SCC(=O)c3cccc([N+](=O)[O-])c3)n2)cc1 | ? | -4.6% | nt | 5.3% | -4.5% | -34.1
O=C(Cn1cccc1C(=O)c1ccccc1)NCCCc1ccccc1 | -11.3% | -22.0%[46.1 µM] | -4.4% | ? | 2.8% | -33.1
Cc1ccc(NC(=O)CN2C(=O)c3ccccc3Sc3ccc(C(=O)N4CCOCC4)cc32)c(Cl)c1 | nt | nt | 7.5% | 10.9%[46.1 µM] | nt | -9.9
SMILES | HCV inh | MARV entry inh | FMDV inh | LASV entry inh | SARS PLpro yeast | HCMV antiviral
CCOC(=O)c1ccc(NC(=O)c2nsc3ccccc23)cc1 | nt | ? | -11.8% | ? | nt | -77.8*
Cc1ccc(-n2ncc3c(N4CCCCCC4)ncnc32)cc1Cl | nt | nt | 63.1µM* | 15.3%[46.1 µM] | nt | -90.3*
CN(C)S(=O)(=O)c1cccc(C(=O)Nc2cc(Cl)cc(Cl)c2)c1 | 11.2µM* | -4.3% | -5.5% | ? | -4.1% | -7.8
CN(Cc1ccccc1)C(=O)c1[nH]c(C(F)(F)F)nc1-c1ccccc1 | nt | nt | 3.6% | nt | nt | 9.1
COc1cccc(-c2ccc3ncnc(NCc4cccc(C)c4)c3c2)c1 | nt | nt | -24.9% | nt | ? | -85.6*
CCOc1ccc(CN2CCN(Cc3ccc4c(c3)c3ccccc3n4CC)CC2)cc1 | nt | nt | ? | ? | nt | 101.4
COc1ccc(NC(=O)c2cc(F)cc(F)c2)cc1S(=O)(=O)N1CCCCC1 | 10µM* | ? | -25.0% | -29.4%[46.1 µM] | -0.2% | ?
CC[C@H]1CN2CCc3cc(OC)c(OC)cc3C2C[C@@H]1C[C@H]1NCCc2cc(OC)c(OC)cc21 (some centres undefined) | 0.316µM* | nt | -19.5% | nt | nt | -97.0*
Cc1cc(Cl)ccc1OC(C)C(=O)N1CCCN(C(=O)C(C)Oc2ccc(Cl)cc2C)CC1 (centres undefined) | ? | ? | 28.2µM* | ? | -18.2% | ?
CC(C)OCCCNC(=O)CCCn1c(SCC(=O)c2ccc(Br)cc2)nc2c(sc3ccccc32)c1=O | nt | 13.8%[46.1 µM] | -4.4% | 2.9%[46.1 µM] | nt | -23.9
CCOC(=O)c1sc(NC(=O)CNCc2cccnc2)c(C(=O)OCC)c1C | -16.8% | ? | ? | -14.3% | 2.8% | -62.0*
C[C@@H]1CC[C@H]2C(=O)N(Cc3cccc([N+](=O)[O-])c3)C[C@@H](O)CN2[C@@H]1c1ccc(Br)cc1 | nt | -13.1%[14.2 µM] | nt | nt | nt | nt
Cc1cccc(C)c1Nc1c(-c2ccsc2)nc2ccccn12 | nt | ? | 0.0% | -14.5%[46.1 µM] | nt | -22.4
CC(C)(C)CC(=O)Nc1cc2c3c(c1)CC(=O)N3CCC2 | 12.2% | nt | 1.2% | nt | -2.0% | -2.5
O=[N+]([O-])c1ccc(N2CCN(CCO)CC2)cc1Sc1ccccn1 | -1.4% | 25.4%[46.1 µM] | -12.6% | 13.9% | 1.4% | 16.0
COc1ccc(N2CCN(C(=O)C3CCN(S(=O)(=O)c4ccc5c(c4)oc(=O)n5C)CC3)CC2)cc1 | 2.2% | nt | ? | nt | -4.3% | 34.4
COc1ccc(C)cc1NC(=O)CCC(=O)Nc1nnc(C2CCCCC2)s1 | 7.6% | 21.7%[46.1 µM] | 14.6% | ? | -2.2% | 9.8
COc1ccc(-c2nn(-c3ccccc3)cc2C(=O)NC(=S)N2CCOCC2)cc1OC | -2.4% | nt | 18.9% | nt | -10.5% | -96.5*
Cn1nnnc1SCCNCc1ccc(OCc2ccccc2)cc1 | nt | ? | -4.5% | -4.9%[46.1 µM] | nt | -0.6
CCN1CCN(C(c2ccccn2)c2c(NC(=O)c3ccccc3)sc(C)c2C)CC1 (centres undefined) | ? | 10µM* | ? | ? | -5.9% | -31.6
Cc1cc(Cl)c(S(=O)(=O)N2CCN(c3ccc(F)cc3)CC2)cc1OCC(=O)NC1CCCCC1 | 0.794µM* | 10.3µM* | ? | ? | -6.7% | -98.3*
COc1ccc(CCNS(=O)(=O)CCNC(=O)c2ccc3c(c2)OCO3)cc1 | -3.0% | 4.5% | 11.0% | 20.0% | -3.5% | -13.5
CCOc1ccc(-c2n[nH]c(C)c2Oc2ccc(OC)cc2)c(O)c1 | 11.2µM* | -0.2% | 3.5% | ? | -2.4% | -17.7
COc1cc(/C=N/O)ccc1OCc1ccccc1Cl | 17.7% | ? | 27.6% | ? | -2.2% | 5.2
COc1ccc(-c2ocnc2C(=O)NCc2nn(-c3ccccc3)nc2C)cc1 | 2.51µM* | nt | -49.7% | nt | -0.3% | ?

Source: PubChem BioAssay
